In PMC5540273 (PLoS ONE, 2017):

Assays:
Details in all cases: concentration: 1 μM,replicates: in singlicate; n = 1
PRKD3 = test system: PRKD3
PRKG1 = test system: PRKG1
PRKG2 = test system: PRKG2
PRKR = test system: T1, PRKR
T1 construct: gene EIF2AK2

PRKX = test system: PRKX
PRP4 = test system: PRP4
PYK2 = test system: T2, PYK2
T2 construct: gene PTK2B

QSK = test system: QSK
RAF1 = test system: RAF1
RET = test system: RET
RIOK1 = test system: RIOK1
RIOK2 = test system: RIOK2
RIOK3 = test system: RIOK3
RIPK1 = test system: RIPK1
RIPK2 = test system: RIPK2
RIPK4 = test system: RIPK4
RIPK5 = test system: RIPK5
ROS1 = test system: ROS1
ROCK2 = test system: ROCK2
ROCK1 = test system: ROCK1
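Also: KINOMEscan kinase panel screen.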

SMILES	%Inh (PRKD3) [%]	%Inh (PRKG1) [%]	%Inh (PRKG2) [%]	%Inh (PRKR) [%]	%Inh (PRKX) [%]	%Inh (PRP4) [%]	%Inh (PYK2) [%]	%Inh (QSK) [%]	%Inh (RAF1) [%]	%Inh (RET) [%]	%Inh (RIOK1) [%]	%Inh (RIOK2) [%]	%Inh (RIOK3) [%]	%Inh (RIPK1) [%]	%Inh (RIPK2) [%]	%Inh (RIPK4) [%]	%Inh (RIPK5) [%]	%Inh (ROS1) [%]	%Inh (ROCK2) [%]	%Inh (ROCK1) [%]
CCn1c(-c2nonc2N)nc2cncc(CNC3CCNCC3)c21.Cl [SB-747651]	50	74	86	0	55	20	0	1	97.5	5	30	0	6	0	5	19	0	0	–	–
Nc1nccc(-c2ccc3c(N)n[nH]c3c2)n1 [GSK1034945]	4	0	68	0	68	27	8	0	17	9	96.5	52	91.2	3	14	77	0	0	56	–
NC(=O)Nc1sc(-c2ccc(F)cc2)cc1C(N)=O [GW789449]	0	6	8	35	0	75	26	0	43	55	99.4	37	98.5	0	0	79	69	0	0	14
O=C(NOCC1CC1)c1cc(Br)c(F)c(F)c1Nc1ccc(I)cc1Cl	0	0	0	0	0	32	0	0	0	6	0	0	0	0	0	0	0	0	0	0
C[C@@H](Oc1cc(-n2cnc3cc(-c4cnn(C)c4)ccc32)sc1C(N)=O)c1ccccc1Cl [GSK580432]	0	17	2	0	0	81	0	42	13	90	100	25	82	39	10	0	15	27	11	14
CSc1nccc(-c2c(-c3ccc(F)cc3)ncn2CCCN2CCOCC2)n1.Cl [SB-217146]	0	0	0	0	0	0	5	5	0	2	0	0	0	0	0	3	33	0	10	40
O=C(Nc1cccc(C(F)(F)F)c1)c1cccc(Oc2ccc3nccn3n2)c1	0	19	1	0	17	8	0	6	75	69	0	0	15	1	0	17	7	6	22	33
CCNCC(Cc1ccccc1)NC(=O)c1cc(Br)c(-c2ccnc3[nH]ccc23)s1.Cl.Cl (stereo not drawn) [GSK1383280]	73	99	99	22	95.6	6	25	0	2	75	61	61	72	0	0	20	32	44	99.6	99.8
COc1cc2ncn(-c3cc(OCC4CCCCC4)c(C(N)=O)s3)c2cc1OC [GSK204559]	2	9	0	0	10	0	0	12	9	17	90	5	67	2	0	0	0	9	0	0
